{
  "source": "the supplement of paper PMC12632987",
  "binders": {"B1": {"name": "GBRAP_139_3718 (protein)", "chain": "SAAEEKIEKAKEIVEKYKDDLEKLAKELAKLISEVDGETALEIVRAAAEELKDWSWEEWEEFIELLEKELKELGFDEDDVLAIKGEFEAVMAKHLMAKEA"}, "B2": {"name": "GBRAP_117_2578 (protein)", "chain": "MEEREEVKRRLRETVREAGKRLEESKSLSPEERRKVEEEVRERIAEAVREALEVLSREEVLDIVEEELLEFDAETYFKIMSFVEEAIEEIREEEEREREE"}, "B3": {"name": "GBRAP_11_2868 (protein)", "chain": "KKEKLEELAKLVKEAIEKLEKLLKEGVDNEELRKEIKKLLKEALKLAEKYASPAVAELLKIALEDLEKAEEDPENAKEYVERALAALRVAHGDLLLEIDE"}, "B4": {"name": "GBRAP_172_4999 (protein)", "chain": "GTTLLKLNLLGLSKEEAVETAVKAVKETIEKTGNNLVVAVIADDEETVEAVEKAIKKVAKEKGVKVEVVGEAYRSEEDERRVLAAAEAEKINLEYEEEEK"}, "B5": {"name": "GBRAP_11_2687 (protein)", "chain": "KKEKLEEGAKLAEELAKLIEELLKEGVDNEKLLKELEKKLKELEKLTKEYADKASQKLTEDIKETWEEMLKDPEKAEEYAKEMLAGARVLAGDYLLEIEE"}, "B6": {"name": "GBRAP_160_4408 (protein)", "chain": "SEELEETAERILEAVEDELELLLELGEVDPEAAAGLLEGTILLEAFEDDSLTEEQEEEIEELAEELAERLERLLKEEGRMTEEIVEELLEEAEEGLEEII"}, "B7": {"name": "GBRAP_160_4409 (protein)", "chain": "SEELKKTAERILEAVKEELELLLELGEIDPEAAAGLLEGTILLEVFEDDSLTEEQEEKLEELAEELAEELRKRLEEEGKMTEEIKEELLKLAKEGLEKII"}, "B8": {"name": "GBRAP_160_4407 (protein)", "chain": "SEALKETAERILEAVKDELDLLLELGKIDPKAAAGLLEGTVLLEMFEDDSLTEEQEEKLEELAERLAERLEKLLKEEGEMTEEIRKELLEEAKRGLEEII"}, "B9": {"name": "GBRAP_14_3807 (protein)", "chain": "MEEKKKAITDNTDELKEIVTEILKDAPQEVRDAVLAAIEDFRKTVIENNLNPDEIAELGDELVKKVEEITKDLPADVRARVLAAVRVHTGEIILEVEELE"}, "B10": {"name": "GBRAP_95_7033 (protein)", "chain": "EDDKLALESAIEVAVAAAELGDDDAAARALREALELLKKAGKVELDEELLKEAIDVIERVGVKKLPREDVLELLELLLEAAETEEVKELAEKAIERVKKR"}, "B11": {"name": "GBRAP_160_4426 (protein)", "chain": "SAKLEKAKKLITEIVEETAEMMEGESAEERIVLVRVAEGEILLELEELGLLTDEIEAVIDETFAAIAAHIAAHPDISQEELRALLKAAEEKIKKQLEKEA"}, "B12": {"name": "GBRAP_52_6047 (protein)", "chain": "SEEEIRRLAREAYEAMLAGDEERARALLREIFATKDEEKLEVFLETMVELAREARPEEHDAVARLVELAEEVGREAGIPEEFLDDFEARVFAAMYEAEQR"}, "B13": {"name": "GBRAP_11_2845 (protein)", "chain": "KKEKLKEIAEQADKVIALLDELIAAGTDDEELWKKLEEQLKKLQELVEKYLDESEKELAKLAKEELEEAKADPANAEQHLNNAKAFVSTLQGLVLLEIEE"}, "B14": {"name": "GBRAP_125_3027 (protein)", "chain": "SMEETAANLAKIARALGFSEGDVAELVANALAHGIKGAMIALALALGDEELADLLERLTEEEVARVVAEAAAEIEANPDLTPEEVKALLLELARRAVAES"}, "B15": {"name": "GBRAP_35_5514 (protein)", "chain": "STDDTIAEMLESYIEDLTLAVPELDPETLHTLTLGAAEMARELIEDNKNNKEIVKRIKESLERLLEALEARGLDDPLLREAAERVREVIEYAEEVLKEIE"}, "B16": {"name": "GBRAP_150_3890 (protein)", "chain": "SLEELLTIADTALDILELDIESGGKTIDQTLKVVQALVDEAKNFSPELQKLAEEALKKVEEAKKLKEEGGDQKEIDKLLKEAKKKLEELIKLLEKKIKEK"}, "B17": {"name": "GBRAP_83_6961 (protein)", "chain": "MIVVAASERPESIRSSIEAAIDLHKNEGKEVEIELFVTRENAPAALEGLKKAIDAGVEAEITLVTREEDREAAEALAAELKAYAAAKGRNTTVTVEVLPA"}, "B18": {"name": "GBRAP_184_5320 (protein)", "chain": "KVIHKVIEVETEEEAIEKLEEVKKEAKETGEKYLVVVEIKNATEKKIEAIAEKIKEMKEEGLPIEVIVELLDEVDEELTDFAVEKMEEAGAKVVISLKDE"}, "B19": {"name": "GBRAP_160_4155 (protein)", "chain": "SEELKKLIKEIKELADEAIKMMEGETPEQAKTIARVTLGDILLLVEENPAVSEEAEDKIGAIADATEATLKANPDLTVEEVKALVKEARDKVVAILEEEA"}, "B20": {"name": "GBRAP_160_4153 (protein)", "chain": "SEEIEKLIKEINEIADEAIKMMEGETPEQAKTIARVALGEMLLLVEENEAVSEETEDKIGEVVDATEATLKANPNLTVEEVKALLNEARDKIVKILKEES"}, "B21": {"name": "GBRAP_128_3366 (protein)", "chain": "LDEALLAEIRALVERMITSSVEETAALTREIVARIGTLSLAEQEAAVEIILAALPKLTKEKLEVVADTIRAAAPELDPETQRLLAEVEVEALNLAEELEE"}, "B22": {"name": "GBRAP_53_6391 (protein)", "chain": "GEERLEELIEELNRLIEELKTADPETAIKLAREAVELLLELAELGLPEEELVELVRRFAEAARPKPELEPVLVELAKRLAALGREEAAAEVAEALVEELE"}, "B23": {"name": "GBRAP_35_5625 (protein)", "chain": "NTNKEIAEATVAVMEDTLLAVDEVPAETFIDTAIKVAKAGIEVAKELKDDKENAKKILEAVKELLEAALKKAEETGAPEEKIKELKELLKEVEELEKKLK"}, "B24": {"name": "GBRAP_43_5791 (protein)", "chain": "MEEIVEGALDFARTALETPEITDETKARIVVDAVDFAADEGLLTEEELEELLRLLAESVSLEVAERALEEILKRLKELGAPQSLIDVVEKALEEVKKRRA"}, "B25": {"name": "GBRAP_160_3991 (protein)", "chain": "SEEIEKLKEEFKKLFDEMLELAEGESPEERLAVVRVMMGEVILLAEESGVVSDEAEEEIAKIMDELVATVEANPDMSMEELKALVEEALKKIFEVIDKYS"}, "B26": {"name": "GBRAP_52_5980 (protein)", "chain": "AEAEARALAEELLALMLAGDREGARALIREIVATKSEAFLELVFAALAELARTATPEERDAIVELALLLEDEALEGGFDEAVVDAGVARVAAAAVAAAAA"}, "B27": {"name": "GBRAP_14_3765 (protein)", "chain": "MEEVEKIIDETGKEIAALLAELVPEKAEEFKEAIDEVRKETIARIKETGDALAAAEEGERRLAERIAEITADLPEERRAEALAVVRVLFGQAILEIDEAL"}, "B28": {"name": "GBRAP_184_5033 (protein)", "chain": "KVLEKEIKAKNKEELEEKLKKLAEEVKGSKADLIVLLDIENPTKEKVKLAIEGLGAIKKAGYVSSVTIGFENELSEELTDVALETADKEGVKVVLPISDE"}, "B29": {"name": "GBRAP_42_5723 (protein)", "chain": "MYLVNLEVVVATREELERAIAIWRERNARYRKEKGIIIRLTIAAPEEAAELAAEAEAESAELAKEADKELDWVVVAASADEVGDAIDIAVDLALEERKEE"}},
  "note": "Whole data set: some 4,500 sequences, median “median log2 fold change of GCK-ALFA target abundance (FLAG IP / Myc IP barcode read proportion)” near 0.078, cut for the lowest 2% near -0.6. The full list was thinned out, with the lowest values kept by preference.",
  "data": [
    {"target": "GABARAP, O95166", "sequence (O95166 whole entry, the tested form may be a part)": "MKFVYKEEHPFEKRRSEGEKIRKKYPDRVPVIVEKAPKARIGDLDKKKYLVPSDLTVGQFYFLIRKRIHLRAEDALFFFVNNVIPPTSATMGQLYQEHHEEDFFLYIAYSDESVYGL", "assay": "median log2 fold change of GCK-ALFA target abundance (FLAG IP / Myc IP barcode read proportion) (log2 ratio); each designed protein is fused to an ALFA-tag nanobody in HEK293 cells to bring the named protein to FLAG-tagged glucokinase (GCK); Myc marks an untargeted standard; higher = target protein stabilised (more abundant)", "details": "target protein: 3xFLAG-MCP-GCK-ALFA reporter; HEK293 landing pad (RPLP)", "method_in_brief": "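Binders fused to an ALFA nanobody were recombined as a library into HEK293 landing-pad cells, which were induced with 2 μg mL^−1 doxycycline and then transfected to express a FLAG-tagged target and a Myc-tagged standard. After 48 h, circular RNA barcodes recovered by anti-FLAG and anti-Myc immunoprecipitation of lysates were reverse transcribed, amplified and sequenced. Each binder's target abundance is the median log2 ratio of FLAG to Myc barcode read proportions, from barcodes present at ≥10^−7 in both replicates, binders carrying ≥3 barcodes per replicate, a 10^−6 pseudocount and pooled replicates.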", "values": [
      {"binder": "B1", "median log2 fold change": 0.0839},
      {"binder": "B2", "median log2 fold change": 0.274},
      {"binder": "B3", "median log2 fold change": 0.0406},
      {"binder": "B4", "median log2 fold change": 0.15},
      {"binder": "B5", "median log2 fold change": 0.232},
      {"binder": "B6", "median log2 fold change": -0.872},
      {"binder": "B7", "median log2 fold change": -0.32},
      {"binder": "B8", "median log2 fold change": -0.289},
      {"binder": "B9", "median log2 fold change": 0.206},
      {"binder": "B10", "median log2 fold change": 0.148},
      {"binder": "B11", "median log2 fold change": -0.243},
      {"binder": "B12", "median log2 fold change": 0.204},
      {"binder": "B13", "median log2 fold change": 0.0872},
      {"binder": "B14", "median log2 fold change": 0.134},
      {"binder": "B15", "median log2 fold change": -0.908},
      {"binder": "B16", "median log2 fold change": 0.232},
      {"binder": "B17", "median log2 fold change": 0.189},
      {"binder": "B18", "median log2 fold change": 0.193},
      {"binder": "B19", "median log2 fold change": -0.546},
      {"binder": "B20", "median log2 fold change": -0.642},
      {"binder": "B21", "median log2 fold change": 0.309},
      {"binder": "B22", "median log2 fold change": 0.2},
      {"binder": "B23", "median log2 fold change": -0.0947},
      {"binder": "B24", "median log2 fold change": -0.0499},
      {"binder": "B25", "median log2 fold change": -0.567},
      {"binder": "B26", "median log2 fold change": -0.762},
      {"binder": "B27", "median log2 fold change": 0.0613},
      {"binder": "B28", "median log2 fold change": -0.000909},
      {"binder": "B29", "median log2 fold change": 0.104}
    ]}
  ]
}
